# According to PubChem BioAssay (NCATS):
# Records with an inconclusive call do not appear. A call without a number means that no potency is given here. Activity calls are given as the source filed them. Unless noted, calls follow the shape of the dose curve; as a rule, active = well fitted curve in the direction sought with a large enough effect; inconclusive = small, poorly fitted or top-dose-only effect, or another doubt; inactive = no such curve, though single readings can be large; an effect the other way counts as inactive or inconclusive.
# What was measured:
# [1] = tested on: Zika virus NS2B-NS3 protease (linked construct); experiment: Primary screen NINDS Rhodamine qHTS for Zika virus inhibitors (AID 1347160); also: nearly all actives have a fitted effect of over 55% in size; also: potency is read from the fitted curve at half-maximal effect
# Summary of the method: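 In 10 mM Tris-HCl pH 8.0 containing 0.01% Tween 20, linked NS2B-NS3 protease (25 nM final) is exposed to test compounds for 15 min. Cleavage of 1.5 microM Rhodamine110 substrate is tracked by fluorescence over 15 min.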
# [2] = OV-KATE Cancer Cell Toxicity qHTS against the NCATS CANVASS Library (AID 1347345); also: potency is read from the fitted curve at half-maximal effect
# Summary of the method: (§1)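 Viability read-out: CellTiter-Glo luminescence after 72 h compound exposure at 37 °C/5% CO2. Cells plated at 1000/well, 4 h pre-incubation; 11-point titration. Bortezomib served as control.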
# [3] = OV-SAHO Cancer Cell Toxicity qHTS against the NCATS CANVASS Library (AID 1347348); also: nearly all actives have a fitted effect of over 55% in size; also: potency is read from the fitted curve at half-maximal effect
# Summary of the method: as §1
# [4] = COV-362 Cancer Cell Toxicity qHTS against the NCATS CANVASS Library (AID 1347352); also: potency is read from the fitted curve at half-maximal effect
# Summary of the method: (§2)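 qHTS cytotoxicity: compounds tested in 11 concentrations on 1000 seeded cells per well over 72 h; bortezomib served as control; signal from CellTiter-Glo luminescence.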
# [5] = UWB1.289-WTBRCA1 Cancer Cell Toxicity qHTS against the NCATS CANVASS Library (AID 1347354); also: potency is read from the fitted curve at half-maximal effect
# Summary of the method: as §2
# [6] = HEK293 24hr Apoptosis Induction qHTS against the NCATS CANVASS Library (AID 1347359)
# Summary of the method: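 HEK293 cells, 500 per well, exposed to an 11-point compound series for 24 hours at 37 degrees C. Caspase 3/7 activity read by Caspase-Glo luminescence (DEVD substrate) after 15 min at room temperature.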
# [7] = HEK293 12hr Apoptosis Induction qHTS against the NCATS CANVASS Library (AID 1347361)
# Summary of the method: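 HEK293 cells (500/well, DMEM + 10% FBS) were exposed to natural products across an 11-point series for 12 hours at 37 degrees C. Caspase-3/7 activity was then measured with DEVD luciferase luminescence after 15 min at room temperature.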
# [8] = tested on: NAD(P)H diaphorase (Clostridium kluyveri); experiment: Diaphorse counterscreen qHTS: Assay Interference Panel against the NCATS CANVASS Library (AID 1347362)
# Summary of the method: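 Clostridium kluyveri diaphorase in PBS + 0.01% Tween-20 preincubated 15 min with compounds. Resazurin and NADH then added for 5 min at room temperature in the dark; resorufin fluorescence read (ex 525, em 598).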
# [9] = target: Luciferin 4-monooxygenase (Photinus pyralis) (UniProt P08659); experiment: Firefly luciferase counterscreen qHTS: Assay Interference Panel against the NCATS CANVASS Library (AID 1347363)
# Chain of Luciferin 4-monooxygenase (Photinus pyralis) (P08659 whole entry, looked up): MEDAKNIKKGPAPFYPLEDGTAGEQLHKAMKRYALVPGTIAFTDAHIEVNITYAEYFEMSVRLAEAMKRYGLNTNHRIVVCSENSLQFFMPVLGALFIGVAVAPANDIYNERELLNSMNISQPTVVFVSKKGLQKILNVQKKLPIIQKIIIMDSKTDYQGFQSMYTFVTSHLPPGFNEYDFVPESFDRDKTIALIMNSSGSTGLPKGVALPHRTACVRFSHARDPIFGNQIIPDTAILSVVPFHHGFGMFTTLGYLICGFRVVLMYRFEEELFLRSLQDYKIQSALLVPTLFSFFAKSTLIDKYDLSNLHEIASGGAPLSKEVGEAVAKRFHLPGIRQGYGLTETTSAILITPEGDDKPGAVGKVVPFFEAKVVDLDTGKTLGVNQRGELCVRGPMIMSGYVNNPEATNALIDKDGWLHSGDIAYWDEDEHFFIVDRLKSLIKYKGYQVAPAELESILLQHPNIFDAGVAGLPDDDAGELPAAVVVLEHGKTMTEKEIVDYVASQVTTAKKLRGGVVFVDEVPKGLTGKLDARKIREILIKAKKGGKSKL
# Summary of the method: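 Purified P. pyralis luciferase (0.04 ug/mL, 4x reagent) added to Tris-acetate buffer with 0.013 mM D-luciferin, 0.013 mM ATP and 13.3 mM Mg-acetate; compounds preincubated 15 min, then luminescence read after 5 min, RT.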
# [10] = target: Cytochrome P450 1A2 (Homo sapiens) (UniProt P05177); experiment: p450-cyp1a2 (AID 410; calls by dose curve; also: potency is read from the fitted curve at half-maximal effect)
# Chain of Cytochrome P450 1A2 (Homo sapiens) (P05177 whole entry, looked up): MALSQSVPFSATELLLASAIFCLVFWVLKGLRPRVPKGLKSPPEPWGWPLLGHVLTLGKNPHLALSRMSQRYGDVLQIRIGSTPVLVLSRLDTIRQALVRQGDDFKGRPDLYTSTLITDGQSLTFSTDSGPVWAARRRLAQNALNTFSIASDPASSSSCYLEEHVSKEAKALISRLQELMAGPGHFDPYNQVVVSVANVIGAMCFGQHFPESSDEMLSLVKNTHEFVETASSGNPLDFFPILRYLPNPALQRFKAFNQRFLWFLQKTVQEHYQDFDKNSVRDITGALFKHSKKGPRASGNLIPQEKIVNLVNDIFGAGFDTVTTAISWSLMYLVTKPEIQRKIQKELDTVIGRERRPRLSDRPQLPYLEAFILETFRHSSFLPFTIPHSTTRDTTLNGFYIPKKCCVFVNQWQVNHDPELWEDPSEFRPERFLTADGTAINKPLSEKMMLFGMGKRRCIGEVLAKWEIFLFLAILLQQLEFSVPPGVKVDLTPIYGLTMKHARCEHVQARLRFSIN
# Summary of the method: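 Inhibition was calculated relative to 57 uM furafylline (full inhibition). The reaction used human CYP1A2 at 20nM with Luciferin-ME at its Km, 100uM, driven by an NADPH-regenerating system for 60 min at room temperature.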
# [11] = target: Glucocorticoid receptor (Homo sapiens) (UniProt P04150); experiment: GR-GFP Redistribution (AID 450;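 active = compounds whose dose series gives a full or clear partial fitted curve of increased nuclear translocation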; also: potency is read from the fitted curve at half-maximal effect); conditions: U2OS GR-GFP nuclear translocation, laser cytometry, 2 h
# Chain of Glucocorticoid receptor (Homo sapiens) (P04150 whole entry, looked up, the tested form may be a part): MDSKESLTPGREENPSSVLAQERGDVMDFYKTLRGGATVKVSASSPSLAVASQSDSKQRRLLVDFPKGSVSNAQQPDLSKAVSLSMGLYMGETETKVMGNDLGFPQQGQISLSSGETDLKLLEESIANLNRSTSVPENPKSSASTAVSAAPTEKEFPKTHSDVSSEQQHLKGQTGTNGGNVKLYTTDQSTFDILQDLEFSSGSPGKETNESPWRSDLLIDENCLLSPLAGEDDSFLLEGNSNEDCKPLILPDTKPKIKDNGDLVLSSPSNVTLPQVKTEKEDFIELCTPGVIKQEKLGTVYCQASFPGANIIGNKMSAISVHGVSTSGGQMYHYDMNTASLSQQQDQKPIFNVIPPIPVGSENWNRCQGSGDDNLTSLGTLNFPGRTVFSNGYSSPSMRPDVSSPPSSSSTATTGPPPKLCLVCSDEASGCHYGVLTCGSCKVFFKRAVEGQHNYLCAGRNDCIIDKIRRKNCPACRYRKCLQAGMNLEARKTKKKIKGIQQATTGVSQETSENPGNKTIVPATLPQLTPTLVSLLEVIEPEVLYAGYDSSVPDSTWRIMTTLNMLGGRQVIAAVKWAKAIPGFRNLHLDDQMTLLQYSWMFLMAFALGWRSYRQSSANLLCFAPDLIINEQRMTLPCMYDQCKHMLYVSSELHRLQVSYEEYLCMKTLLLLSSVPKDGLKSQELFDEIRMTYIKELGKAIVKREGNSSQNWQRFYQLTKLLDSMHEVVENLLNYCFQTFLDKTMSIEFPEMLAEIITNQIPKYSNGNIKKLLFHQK
# [12] = target: Glucocorticoid receptor (Homo sapiens) (UniProt P04150); experiment: GR-EFC Redistribution (AID 451; calls by dose curve; also: potency is read from the fitted curve at half-maximal effect); conditions: CHO-K1 GR-EFC translocation, beta-gal luminescence, 2 h
# Summary of the method: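 CHO-K1 cells expressing nuclear EA and GR-ED fragments of b-gal; compounds titrated up to 46 uM final, 2 h at 37 C. GR nuclear translocation read as complemented b-gal luminescence after 1 h RT detection.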
# [13] = target: Mitogen-activated protein kinase 10 (Mus musculus) (UniProt Q61831); experiment: JNK3 AlphaScreen Assay (AID 530; active = well fitted curve in either direction with a large enough effect, not every such curve was filed as active;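 also: kinase came from lysate of stimulated human HepG2 cells; signal reports phosphorylation of biotinylated GST-cJun 1-79 at Ser73 with 10 µM ATP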)
# Summary of the method: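 qHTS format: compounds tested as titrations against IL-1beta/TNF-alpha-activated HepG2 lysate JNK3 with biotin-GST-cJun substrate and 10 uM ATP at room temperature. Loss of anti-phospho-cJun AlphaScreen signal indicates inhibition.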
# [14] = target: 3',5'-cyclic-AMP phosphodiesterase 4B (Homo sapiens) (UniProt Q07343); experiment: qHTS Assay for Inhibitors of PDE-IV (AID 607; active = well fitted activation curve with a large enough effect in the main read-out, with a control signal flat, not every such curve was filed as active)
# Chain of 3',5'-cyclic-AMP phosphodiesterase 4B (Homo sapiens) (Q07343 whole entry, looked up): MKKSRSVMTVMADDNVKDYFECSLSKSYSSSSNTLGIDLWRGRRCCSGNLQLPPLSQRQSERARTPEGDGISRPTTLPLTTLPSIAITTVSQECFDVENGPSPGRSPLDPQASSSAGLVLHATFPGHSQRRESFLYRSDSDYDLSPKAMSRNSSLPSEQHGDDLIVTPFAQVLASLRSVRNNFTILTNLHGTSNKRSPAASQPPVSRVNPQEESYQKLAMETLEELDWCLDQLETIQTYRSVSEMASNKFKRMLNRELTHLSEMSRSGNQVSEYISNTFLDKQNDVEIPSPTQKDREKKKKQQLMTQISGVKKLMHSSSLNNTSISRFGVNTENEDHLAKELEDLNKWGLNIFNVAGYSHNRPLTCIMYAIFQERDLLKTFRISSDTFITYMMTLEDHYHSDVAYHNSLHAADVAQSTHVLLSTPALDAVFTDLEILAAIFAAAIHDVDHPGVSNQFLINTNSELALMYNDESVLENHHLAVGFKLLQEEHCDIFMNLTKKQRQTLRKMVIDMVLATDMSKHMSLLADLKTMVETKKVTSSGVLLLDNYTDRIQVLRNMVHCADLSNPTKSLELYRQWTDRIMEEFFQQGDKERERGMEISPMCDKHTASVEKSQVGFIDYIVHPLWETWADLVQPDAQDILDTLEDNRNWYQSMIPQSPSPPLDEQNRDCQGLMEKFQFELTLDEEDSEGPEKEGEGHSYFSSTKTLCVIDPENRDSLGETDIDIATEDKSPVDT
# Summary of the method: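 Cell-based read-out of cAMP via a modified cyclic nucleotide-gated channel and membrane potential dye (535/590 nm) in HEK293 cells expressing PDE4 endogenously. Compounds tested up to 22.9 uM final; 100 uM RO 20-1724 reference.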
# [15] = target: Cytochrome P450 3A4 (Homo sapiens) (UniProt P08684); experiment: qHTS Assay for Activators of Cytochrome P450 3A4 (AID 885); also: nearly all actives have a fitted effect of over 65% in size; also: potency is read from the fitted curve at half-maximal effect
# Chain of Cytochrome P450 3A4 (Homo sapiens) (P08684 whole entry, looked up): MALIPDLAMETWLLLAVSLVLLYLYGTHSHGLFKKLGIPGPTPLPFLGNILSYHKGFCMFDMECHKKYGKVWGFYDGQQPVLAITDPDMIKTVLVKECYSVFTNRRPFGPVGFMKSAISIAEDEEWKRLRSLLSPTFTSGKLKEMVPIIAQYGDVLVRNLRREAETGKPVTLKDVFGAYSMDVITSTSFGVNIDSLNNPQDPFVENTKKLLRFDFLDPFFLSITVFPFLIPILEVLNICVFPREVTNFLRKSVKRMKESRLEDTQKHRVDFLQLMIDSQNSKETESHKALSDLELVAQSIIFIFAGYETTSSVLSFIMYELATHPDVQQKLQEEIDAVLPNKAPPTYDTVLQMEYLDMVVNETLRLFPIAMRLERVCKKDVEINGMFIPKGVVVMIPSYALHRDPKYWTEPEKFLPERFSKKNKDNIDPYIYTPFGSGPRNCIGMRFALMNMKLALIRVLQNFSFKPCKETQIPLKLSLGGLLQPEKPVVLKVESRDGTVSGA
# Summary of the method: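 Signal was normalized against complete inhibition by 57 uM ketoconazole. The reaction used 20nM CYP3A4 with 25uM Luciferin-PPXE, 10-min compound preincubation and a 60-min NADPH-supported step at RT.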
# [16] = target: DNA dC->dU-editing enzyme APOBEC-3G (Homo sapiens) (UniProt Q9HC16); experiment: qHTS for inhibitors of Vif-A3G interactions: Validation (AID 588379)
# Chain of DNA dC->dU-editing enzyme APOBEC-3G (Homo sapiens) (Q9HC16 whole entry, looked up): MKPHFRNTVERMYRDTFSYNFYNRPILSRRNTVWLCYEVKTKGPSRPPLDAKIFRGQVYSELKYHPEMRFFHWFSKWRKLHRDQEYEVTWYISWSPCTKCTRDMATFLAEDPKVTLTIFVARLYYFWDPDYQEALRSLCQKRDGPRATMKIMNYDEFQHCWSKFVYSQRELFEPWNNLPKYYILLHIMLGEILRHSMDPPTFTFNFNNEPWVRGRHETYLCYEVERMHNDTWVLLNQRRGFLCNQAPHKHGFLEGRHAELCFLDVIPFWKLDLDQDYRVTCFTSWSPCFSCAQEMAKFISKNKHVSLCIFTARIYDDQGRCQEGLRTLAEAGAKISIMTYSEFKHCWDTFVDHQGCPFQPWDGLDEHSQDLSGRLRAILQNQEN
# Summary of the method: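 HeLa cells stably expressing Vif and A3G-eYFP, 700 cells/well, incubated overnight at 37 deg C, then exposed to compound overnight at 37 deg C. Inhibition of Vif-mediated degradation read as increased yellow fluorescence (Ex 488/Em 500-530) by laser-scanning cytometry.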
# [17] = tested on: Zika virus NS2B-NS3 protease; experiment: Primary screen GU AMC qHTS for Zika virus inhibitors (AID 1347154); also: nearly all actives have a fitted effect of over 70% in size
# Summary of the method: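 Unlinked Zika NS2B hydrophilic domain–NS3 protease complex at 25 nM in 10 mM Tris-HCl pH 8.0, 0.01% Tween 20, with an AMC peptide substrate. Fluorescence change (340/450 nm) over 15 min at room temperature, normalized to controls, fitted to 4-parameter Hill.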
# [18] = qHTS Assay for Lipid Storage Modulators (AID 1519; calls by dose curve); conditions: Drosophila S3 cells, BODIPY lipid droplet/cell ratio, laser cytometry, cells loaded with oleic acid
# Summary of the method: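 Cells seeded at 5,000 per well were treated with compounds over a concentration series and loaded with oleic acid (400 uM, as added). Lipid droplet fluorescence (488 nm excitation, 500-530 nm channel) was read by laser-scanning cytometry and normalized to 20 uM Triacsin C.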
# [19] = target: Ubiquitin carboxyl-terminal hydrolase 1 (Homo sapiens) (UniProt O94782); experiment: Inhibitors of USP1/UAF1: Pilot qHTS (AID 504865);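 also: rhodamine fluorescence freed from ubiquitin-rhodamine substrate followed over time; top concentration of the series differs between compounds; nearly all actives have a fitted effect of over 35% in size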
# Chain of Ubiquitin carboxyl-terminal hydrolase 1 (Homo sapiens) (O94782 whole entry, looked up): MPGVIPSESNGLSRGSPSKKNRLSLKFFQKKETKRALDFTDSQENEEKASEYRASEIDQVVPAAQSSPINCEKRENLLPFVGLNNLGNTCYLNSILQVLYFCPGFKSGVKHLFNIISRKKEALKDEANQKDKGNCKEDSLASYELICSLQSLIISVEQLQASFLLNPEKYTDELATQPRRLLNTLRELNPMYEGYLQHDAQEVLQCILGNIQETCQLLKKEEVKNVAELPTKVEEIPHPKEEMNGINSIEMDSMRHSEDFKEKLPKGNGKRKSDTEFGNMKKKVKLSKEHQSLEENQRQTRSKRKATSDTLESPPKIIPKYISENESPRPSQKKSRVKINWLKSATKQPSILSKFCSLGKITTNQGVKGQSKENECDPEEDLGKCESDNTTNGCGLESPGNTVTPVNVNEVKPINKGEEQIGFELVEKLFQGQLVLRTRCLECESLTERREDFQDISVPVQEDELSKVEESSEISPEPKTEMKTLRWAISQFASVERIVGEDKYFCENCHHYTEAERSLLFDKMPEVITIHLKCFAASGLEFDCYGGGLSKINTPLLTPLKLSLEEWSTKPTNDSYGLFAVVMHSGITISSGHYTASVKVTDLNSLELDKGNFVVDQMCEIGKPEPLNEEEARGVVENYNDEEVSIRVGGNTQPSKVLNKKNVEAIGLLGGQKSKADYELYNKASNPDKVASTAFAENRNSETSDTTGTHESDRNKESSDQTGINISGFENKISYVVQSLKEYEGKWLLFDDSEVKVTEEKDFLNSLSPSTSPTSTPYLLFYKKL
# Summary of the method: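 Deubiquitinase activity followed as kinetic rhodamine fluorescence release from 150 nM Ub-Rho. 1 nM USP1/UAF1 with compound, after 15 min room-temperature preincubation, in HEPES pH 7.8 buffer containing TCEP, EDTA, BSA and Tween-20.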
compound,measurement,setting,value
CCN1C[C@]2(C)CC[C@@H](O)[C@]34C1[C@H](C[C@H]23)C12CCC(CC14)[C@](O)(CO)[C@H]2O (stereo partly specified),Potency,[1],inactive
same,Potency,[2],inactive
same,Potency,[3],inactive
same,Potency,[4],inactive
same,Potency,[5],inactive
same,Potency,[6],inactive
same,Potency,[7],inactive
same,outcome,[8],inactive
same,outcome,[9],inactive
C[C@@H](N)Cn1ccc2cc(F)c(Cl)cc21,Potency,[10],0.0501 µM (active)
same,Potency,[11],> 46 µM (inactive)
same,Potency,[12],> 46 µM (inactive)
same,outcome,[13],inactive
same,Potency,[14],inactive
same,Potency,[15],inactive
same,Potency,[16],inactive
same,Potency,[17],inactive
C[C@]12CC(O)C3[C@@H](CCC4C[C@@H](O)CC[C@@]43CO)[C@@]1(O)CCC2C1=CC(=O)OC1 (stereo partly specified),Potency,[1],62.1 µM (active)
same,Potency,[2],inactive
same,Potency,[3],inactive
same,Potency,[4],inactive
same,Potency,[5],inactive
same,Potency,[6],inactive
same,Potency,[7],inactive
same,outcome,[8],inactive
same,outcome,[9],inactive
CO[C@H](c1ccccc1)[C@H]1NC(=O)C(C)NC(=O)C(C[C@@H](C)CO)N(C)C(=O)[C@@H](C(O)c2cn(C(C)(C)C3CO3)c3ccccc23)NC(=O)C(C(C)C=C(C)C)NC(=O)C(CC(C)C)N(C)C(=O)C(C(C)C)NC1=O (stereo partly specified),Potency,[1],21.6 µM (active)
same,Potency,[2],inactive
same,Potency,[3],inactive
same,Potency,[4],inactive
same,Potency,[5],inactive
same,Potency,[6],inactive
same,Potency,[7],inactive
same,outcome,[8],inactive
same,outcome,[9],inactive
CCC(=O)CCCCC[C@@H]1NC(=O)[C@H]2CCCCN2C(=O)[C@H]([C@@H](C)CC)NC(=O)[C@H](Cc2cn(OC)c3ccccc23)NC1=O,Potency,[1],13.9 µM (active)
same,Potency,[2],4.72 µM (active)
same,Potency,[3],3.75 µM (active)
same,Potency,[4],16.7 µM (active)
same,Potency,[5],6.66 µM (active)
same,Potency,[6],inactive
same,Potency,[7],inactive
same,outcome,[8],inactive
same,outcome,[9],inactive
Cc1c(C(=O)c2ccc3ccccc3c2)c2cccc3c2n1[C@H](CN1CCOCC1)CO3,Potency,[10],inactive
same,Potency,[11],> 46 µM (inactive)
same,Potency,[12],> 46 µM (inactive)
same,Potency,[14],inactive
same,Potency,[15],inactive
same,Potency,[16],inactive
same,Potency,[17],inactive
CC(C)n1cnc2c(C(=O)N[C@H]3CN4CCC3CC4)cc(Cl)cc21,Potency,[12],> 46 µM (inactive)
same,Potency,[14],inactive
same,Potency,[15],31.6 µM (active)
same,"activity change, negative = inhibition",[18]; at 57.5 µM (top of the series),2.71% (inactive)
same,max response,[18]; measured here: cell count channel max response,14.7%
same,max response,[18]; measured here: lipid channel max response,19.1%
same,Potency,[19],inactive
same,Potency,[16],inactive
same,Potency,[17],inactive
Fc1ccc(C(OCCN2CCN(C/C=C\c3ccccc3)CC2)c2ccc(F)cc2)cc1,Potency,[10],31.6 µM (active)
same,Potency,[11],> 46 µM (inactive)
same,Potency,[12],> 46 µM (inactive)
same,outcome,[13],inactive
same,Potency,[15],inactive
same,Potency,[17],inactive
CN1CC[C@@H]2CN3CCc4cccc(c43)[C@H]2C1,Potency,[11],> 46 µM (inactive)
same,Potency,[12],> 46 µM (inactive)
same,outcome,[13],inactive
same,Potency,[16],inactive
same,Potency,[17],inactive
